According to PubChem BioAssay AID504408 (Broad Institute, 2011):
Out of some 300,000 compounds screened, about 5,200 (1.7%) were called active.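 How the source made its calls: active means mean replicate activation of at least 50% with a set share of replicates each reaching 50%; inconclusive means only one of those two conditions met; inactive means mean below 50% and too few replicates reaching it.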 The sample as a whole holds a higher share of actives than the screen did.

Experiment: HSF-1 response element luciferase induction – NIH3T3-HGL cells, MG132 stress, luminescence, single point, primary screen (AID 504408);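 further: 0% = median of the neutral control wells and 100% = twice that signal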
Conditions: NIH3T3-HGL HSF-1 luciferase reporter, MG132, 8 h; at 9 µM; stronger effect = higher value; 100% = twice DMSO control signal

activation, inactive:
CCCC(=O)Nc1nc2ccc(NC(=O)c3c(F)c(F)c(OC)c(F)c3F)cc2s1 -10.9%
COc1ccc(-c2nnc3ccc(SCc4ccccc4)nn23)cc1 16%
COc1ccc(S(=O)(=O)Nc2ccc3c(c2)OCO3)cc1Cl -5.83%
Cc1cc(NC(=O)C(C)N2C(=O)c3ccccc3S2(=O)=O)no1 (stereo not drawn) -3.5%
CC(OC(=O)CCC(=O)c1ccccc1)C(=O)Nc1ccc(F)cc1 (stereo not drawn) -12.9%
CC(=O)c1c(C)[nH]c(C(=O)COC(=O)CCOc2ccc(C)cc2)c1C -0.193%
COc1ccc(C2=NN(C(=O)CSc3nc(=O)n4ccc(C)cc4n3)C(c3ccc(C)cc3)C2)cc1 (stereo not drawn) 9.37%
CN(C(=O)COC(=O)c1ccc(Br)o1)c1c(N)n(Cc2ccccc2)c(=O)[nH]c1=O 5.07%
c1ccc(C[C@H]2CNCCN2CCC23CC4CC(CC(C4)C2)C3)cc1 -13.4%
Nc1c(C(=O)Nc2ccc3c(c2)OCCO3)nnn1Cc1ccccc1 43.5%
CCOC(=O)C/C(C)=N\Nc1ccc([N+](=O)[O-])cc1[N+](=O)[O-] 1.63%
Cc1cccn2c(=O)nc(SCC(=O)NCc3ccccc3Cl)nc12 0.293%
COc1ccc(-c2cc(C(=O)NCCCn3ccnc3)no2)cc1 -2.3%
CCCCn1c(N)c(N(CC(C)C)C(=O)c2ccc(Br)o2)c(=O)[nH]c1=O -5.41%
CCN(C(=O)CSc1nnc(-c2ccc(OC(F)F)cc2)n1N)C1CCS(=O)(=O)C1 (stereo not drawn) -15.1%
Cc1cccc(NC(=S)Nc2ccc(Br)cc2)c1 46.2%
CCC1Nc2ncnc(N3CCN(c4ccccc4)CC3)c2N(Cc2ccc(Cl)cc2)C1=O (stereo not drawn) 22.3%
O=C(Cc1cc(=O)[nH][nH]1)N/N=C/c1ccccc1[N+](=O)[O-] -2.04%
CN1CCN(S(=O)(=O)c2ccc(Nc3ccc(F)cc3)nc2)CC1 -7%
N=c1oc2ccccc2cc1C(=O)N/N=C/c1ccccc1 22.1%
COc1ccccc1CCNC(=O)C(=O)NCCC1CCCCN1S(=O)(=O)c1cccs1 (stereo not drawn) 18%
CCc1cccc(C)c1NS(=O)(=O)c1cc(Br)cnc1N 0.695%
Clc1ccc(Nc2ccc3ccccc3n2)cc1 5.69%
Cc1csc(NC(=O)c2ccc(C)s2)n1 -3.76%
Cc1ccc(C(=O)OCC(=O)N2CC(C)CC(C)C2)cc1S(=O)(=O)N1CCCCC1 (stereo not drawn) 1.62%
CCCCN(C(=O)c1ccc(C)o1)c1c(N)n(CCCC)c(=O)[nH]c1=O 12.2%
O=C(c1ccc(F)c(S(=O)(=O)N2CCOCC2)c1)N(CCc1ccccc1)Cc1ccccc1 6.07%
CC(=O)N1CCN(C(=O)c2cc(-c3ccc(C)o3)nc3ccccc23)CC1 -3%
COc1ccc(Cl)cc1NC(=O)CN(C)C(=O)c1cc2ccccc2cc1OC 21%
COc1cc2ccccc2cc1C(=O)N1CCOCC1 -5.8%
Cc1nc(-c2ccccc2)sc1C(=O)/C=C/N(C)C -1.43%
COc1ccc(N2CCN(C(=O)CCNC(=O)c3ccc(Br)cc3)CC2)cc1 6.12%
Cc1ccc(NC(=S)NCc2ccccc2Cl)c(C)c1 5.6%
COc1ccc(/C=N/NC(=O)c2cc(-c3cccc(C)c3)nc3ccccc23)cc1O 11.4%
O=S(=O)(Nc1ccc(-c2ccc(N3CCOCC3)nn2)cc1)c1cc(Cl)ccc1Cl 12.9%
Fc1ccc(-c2csc(-c3ccc(C4SCCS4)cc3)n2)cc1F 23.4%
Cc1nn(C)c(C(=O)NNC(=S)NC2CCCCC2)c1Cl 22.3%
COc1ccc(/C=C/C(=O)OCC(=O)Nc2cccc(Oc3ccccc3)c2)c(OC)c1 35.6%
O=C(Nc1ncccc1O)c1ccc(S(=O)(=O)N2CCCCCC2)cc1 3.69%
CC[C@@]12C(=O)N(c3ccccc3)C(=O)N1[C@H](c1ccc(Br)cc1)[C@@H]1C(=O)N(C(C)(C)C)C(=O)[C@@H]12 -15%
CN(Cc1c(F)cccc1Cl)C(=O)CNC(=O)c1ccc2c(c1)OCO2 -4.62%
Cc1ccc(C(=O)CSc2nnc(Cn3nnc4ccccc43)n2C)cc1 43.4%
CC1C(=O)N2CCCc3cc(S(=O)(=O)NCc4ccc(F)cc4)cc1c32 (stereo not drawn) 5.48%
Cc1onc(C(=O)NCc2ccc(F)cc2)c1[N+](=O)[O-] 8.38%
O=C(NCCS(=O)(=O)NCc1ccc(Cl)cc1)c1ccccc1 8.69%
O=[N+]([O-])c1ccc(O)c(/C=N/Nc2ccccc2[N+](=O)[O-])c1 -10.2%
CCCc1cc(C(=O)Nc2ccc(Cl)cn2)cs1 43.8%
Cc1cc(=O)oc2cc(NC(=O)C(C)Oc3ccccc3)ccc12 (stereo not drawn) -3.4%
CCC(C)c1ccccc1N1CC(C(=O)N2CCN(S(=O)(=O)c3ccc(F)cc3)CC2)CC1=O (stereo not drawn) 7.61%
O=C(CSc1nnc(-c2ccccc2O)o1)NC1CCCCC1 -7.41%
Cc1ccc(S(=O)(=O)N2CCN(C(=O)c3ccccc3-c3nc4ccccc4s3)CC2)c(C)c1 -2.98%
CCC(=O)Nc1ccc(C(=O)Nc2cc(C)on2)cc1 11.5%
Cc1ccc(-n2nc(C)c(/C=N/NC(=O)c3cccs3)c2Cl)cc1 -8.54%
Cc1ccc(C)c(C(C)NC(=O)C2CCCO2)c1 (stereo not drawn) 2.29%
CCCc1cc(-c2nc(-c3ccc(C)cc3)cs2)ccn1 7.82%
Cc1cc(C)c2c3c(sc2n1)C(c1ccccc1)C(C#N)=C(N)O3 (stereo not drawn) -10.5%
COc1ccc(OC)c(S(=O)(=O)N2CCCC(C(=O)N3CCC(C(N)=O)CC3)C2)c1 (stereo not drawn) -0.348%
O=C(Nc1ccc(NC(=O)c2ccco2)c(Cl)c1)c1cccc([N+](=O)[O-])c1 0.794%
COc1cccc2sc(Nc3nc(C)c(C(C)=O)s3)nc12 -3.69%
S=C(Nc1cccc(Cl)c1)Nc1ccc2cn[nH]c2c1 20.2%
FC(F)(F)c1ccc2c3n(nc2c1)CCN=C3c1ccc(Cl)cc1 -14.8%
COc1ccc(Cl)cc1C=CC=Nc1ccc(S(N)(=O)=O)cc1 -18.4%
CC1=NNC(=O)C1Cc1c(Cl)cccc1Cl (stereo not drawn) 8.87%
O=C(CSc1ccccn1)N1CCN(S(=O)(=O)c2ccc(Cl)cc2)CC1 9.98%
O=C(c1ccncc1)N1CCN(c2ccc3ccccc3n2)CC1 -4.23%
CCOC(=O)c1c(-c2ccc(C)cc2)csc1/N=C(\C)C1=C(O)c2ccccc2C1=O 9.57%
O=C(c1cc2ccccc2s1)N1CCN(c2ccccn2)CC1 -12%
Nc1nonc1-n1nnc(C(=O)N/N=C/c2ccccc2O)c1CN1CCCC1 12.4%
COc1ccc(C(C(=O)NC(C)(C)C)N(C(=O)Cn2nnc3ccccc32)c2ccc(C(C)=O)cc2)cc1O (stereo not drawn) 1.15%
O=C(CCNC(=O)c1ccc(Br)cc1)Nc1cccc(S(=O)(=O)N2CCCCC2)c1 23.3%
CC(C)COc1ccc(C(=O)OCC(=O)NCCC2=CCCCC2)cc1 -2.4%
COc1ccc2[nH]c(=O)c(-c3noc(-c4ccc(F)cc4)n3)cc2c1 25.7%
O=C1NC(c2cccc(Cl)c2)Nc2ccccc21 (stereo not drawn) 19.4%
Cc1cc(NC(=O)C(C)SCC(=O)Nc2ccccc2N2CCCCC2)no1 (stereo not drawn) 10.3%
COc1ccc(S(=O)(=O)Nc2ccc3oc(C)c(C(C)=O)c3c2)cc1 -13%
Cc1csc(NC(=O)CSc2nc(=O)n(CCCN(C)C)c3c2CCC3)n1 -4.76%
Cc1ccc(CC2S/C(=C(/C#N)C(=O)N3CCOCC3)N(c3ccccc3)C2=O)cc1 (stereo not drawn) 19.9%
CCCn1nc(C(=O)NNC(=O)CCOc2ccccc2OCC)c2ccccc2c1=O 2.86%
COc1cccc(NC(=S)NCc2ccccn2)c1 15.3%
Cc1onc(-c2ccccc2Cl)c1C(=O)N(Cc1ccc(N(C)C)cc1)C(C)C 8.27%

activation, active:
Brc1ccc2nc(N3CCCC3)sc2c1 68.3%
O=C1C=C(c2ccc(Cl)cc2)C(=O)N1Nc1ccccc1 82%
COC(=O)c1sccc1NC(=O)COc1ccc(Cl)cc1 65.1%
CCCN(CCC)c1nc2c(C)cccn2c(=O)c1/C=C1/SC(=S)N(Cc2ccco2)C1=O 99%
Cc1nn(-c2ccccc2)c(Cl)c1/C=C/C(=O)c1ccc(O)cc1 76.9%
Cc1ccc(NC(=S)Nc2ncccc2C)c(C)c1 56.7%
Oc1c(C(c2ccccn2)N2CCOCC2)ccc2cccnc12 (stereo not drawn) 73.3%
Cc1cc(C)c(C#N)c(SCc2[nH]nc3c2C(c2ccccc2)C(C#N)=C(N)O3)n1 (stereo not drawn) 64%
Cc1csc(NC(=S)Nc2cccc(Cl)c2)n1 58.4%
COc1ccc(C2NC(=O)c3ccccc3N2)cc1 (stereo not drawn) 73.7%
COc1ccc(CCc2nc(-c3cccs3)no2)cc1 65%
COc1ccc(C(=O)Nc2sc(C)c(C)c2CN2CCOCC2)cc1 399%
Cc1nn(-c2ccccc2)c2sc(C(=O)N(Cc3ccco3)C(C)C(=O)NC(C)(C)C)cc12 (stereo not drawn) 91.4%
Cc1ccc(-n2cc3ccc([N+](=O)[O-])cc3n2)cc1 59.2%
Cc1nc(-c2ccc(Cl)cc2)sc1C(=O)CBr 75.1%
O=C1CC(c2cccc(Cl)c2)CC(O)=C1C=Nc1ccccc1 (stereo not drawn) 116%
Cc1cc(C)cc(OCC(=O)O/N=C(\N)Cc2ccc([N+](=O)[O-])cc2)c1 59.9%
COc1ccc(C2CC(c3cccs3)=NN2c2ccccc2)cc1 (stereo not drawn) 67.4%
